Screens from PubChem.
VCAM1 TNFa inh: inhibitors of TNFa-induced VCAM1 expression, primary screen, imaging, HUVEC, TNFa stimulus, immunofluorescence. AID 802, 2007. inhibition, % at 2 µM. 95,000 compounds, 0.48% hits. HUVEC TNFa-induced VCAM-1 immunofluorescence, high-content imaging;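 active = inhibition above the batch mean plus 3 SD, with images confirmed as a hit by eye, cut at about 37% in these data; inconclusive = inhibition above that limit but hit not confirmed in images; inactive = inhibition not above that limit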;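 also: 0% = TNF-stimulated DMSO wells and 100% = unstimulated control wells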
F-actin modifier: modifiers of F-actin cytoskeleton organization, primary screen, imaging, HUVEC, phalloidin staining, high-content imaging. 91,000 compounds, 0.18% hits. HUVEC TNFa F-actin phalloidin imaging. inhibition, % at 2 µM;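 active = inhibition above the batch mean plus 3 SD and confirmed as a hit by visual image inspection, cut at about 30% in these data, passing the limit was not always enough; inconclusive = above the inhibition threshold but rejected on visual inspection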
E-sel TNF inh: E-selectin induction blockers in HUVEC – imaging, immunofluorescence, high content, primary screen; HUVEC TNFa-induced E-selectin immunofluorescence; 120,000 compounds, 0.71% hits; inhibition, % at 2 µM;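 active = inhibition above the batch mean plus 3 SD, and confirmed as a hit on visual image review, cut at about 43% in these data; inconclusive = passes the inhibition cutoff but fails visual image review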;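 also: 0% = TNF-stimulated DMSO wells and 100% = unstimulated control wells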
HUVEC tox TNFa: cytotoxicity in TNFa-stimulated HUVEC, primary screen, cytotoxicity control for VCAM1 expression modulator project, imaging, Hoechst nuclei count. AID 848, 2007. HUVEC TNFalpha-stimulated, Hoechst cell count. cell count reduction, % at 2 µM. 93,000 compounds, 0.17% hits;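 active = cell count reduction exceeding the screen mean by over 5 SD, scaled to untreated wells per plate, cut at about 78% in these data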;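 also: cells counted after 24 h of TNF alpha exposure following the 1 h pretreatment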
* marks the source's active call; other numbers are inactive results; ? = inconclusive; . = not tested or not shown. Hits are enriched below; roughly 1.1% of the tested compounds scored in any of these assays.

SMILES	VCAM1 TNFa inh	F-actin modifier	E-sel TNF inh	HUVEC tox TNFa
c1ccc2c(c1)CCOC2CNCCCN1CCCCC1 (configuration not stated)	9	18	-12	-14
COc1ccc(OCC(=O)NNc2c3ccccc3nc3ccccc23)cc1	2	-31	20	-12
COc1ccc(S(=O)(=O)Nc2nc3n(n2)C(c2ccc(Cl)cc2)CC(=O)N3)cc1 (configuration not stated)	39*	.	-2	2
CCc1ccccc1NC(=O)CSc1nc2n[nH]c(C)c2c(=N)n1-c1cccc(OC)c1	9	4	54*	-14
CCOc1ccc(-n2cc(C(=O)NCc3ccco3)c3cc(OC)c(OC)cc3c2=O)cc1	-4	63*	.	-16
CCN1C(=O)S/C(=C/c2ccc(Sc3nc4ccccc4[nH]3)o2)C1=O	.	.	10	.
CSc1nnc(C(C)c2ncc(C(F)(F)F)cc2Cl)n1C (configuration not stated)	.	.	1	.
C/C(=N\Nc1cccc2cccnc12)c1ccccc1O	.	.	72*	.
C=CCn1c(COc2ccccc2)nnc1SCC(=O)O	-9	-14	62*	-10
Cc1nc2nc(C)c(CCC(=O)NCc3ccc4c(c3)OCO4)c(C)n2n1	-18	43	6	-4
O=C(CN(Cc1ccc(F)cc1)C(=O)C1CSC(=O)C1)NC1CCCCC1 (configuration not stated)	5	12	.	-16
O=C(c1ccco1)N1c2ccccc2Sc2ccccc21	0	-4	-2	4
O=C(CSc1nc2ccccc2c(=O)n1-c1ccccc1)NCc1ccco1	42	-27	10	88*
COc1ccc(-n2c(SCC(=O)NCc3ccco3)nc3c([nH]c4ccccc43)c2=O)cc1	14	-5	82*	-18
CCOC(=O)C1=C(O)/C(=C/c2cn(CC(=O)NCC3CCCO3)c3ccccc23)SC1=Nc1ccc(C)cc1 (configuration not stated)	89*	20	-15	24
O=C(OCn1ncc(Cl)c(Cl)c1=O)c1ccccc1Cl	17	-21	100*	20
Cc1nnc(SCC(=O)Nc2ccc3c(c2)OCCO3)n1N	1	-11	12	-17
COC(=O)c1ccccc1NC(=O)c1ccc(-c2cccc(Cl)c2)o1	.	?	44*	.
CC(=O)Nc1ccc(S(=O)(=O)Nc2nc(C)cc(-n3nc(C)cc3C)n2)cc1	.	.	-5	.
COc1cc(S(=O)(=O)NCCN2CCOCC2)c(OC)cc1Cl	-1	2	-2	-15
OC(c1ccccc1)(c1ccc(F)cc1)C(c1ccccc1)N1CCOCC1 (configuration not stated)	-1	1	-9	18
COC(=O)Sc1nc(N2CCOCC2)c2c(c1C#N)CC(C)(C)OC2	41*	5	.	-18
CCCSc1nnc(Cn2c(=O)sc3ccccc32)n1C	.	.	-28	.
CN1CCN(c2nc(-c3ccc(Cl)s3)cs2)CC1	.	.	9	.
O=C1Nc2ccc(S(=O)(=O)N3CCOCC3)c3cccc1c23	89*	-10	15	-23
SMILES	VCAM1 TNFa inh	F-actin modifier	E-sel TNF inh	HUVEC tox TNFa
Cc1cc(NC(=O)CSc2nnc(Cc3ccccc3)n2C)no1	17	19	44*	-20
CC(CCc1ccccc1)NC(=O)/C=C/c1ccc(Cl)cc1 (configuration not stated)	.	.	65*	.
Cc1ccc(-c2cc(C(=O)NCc3ccccn3)no2)cc1	12	77*	16	-33
Cc1cccc(NC(=O)CCSc2nc(C)cc(C)n2)c1	0	-26	76*	5
O=C(CN1CCN(c2nc(-c3ccc(F)cc3)cs2)CC1)Nc1ccc2c(c1)OCO2	88*	1	.	13
Oc1ccc(Nc2nc3ccccc3nc2Nc2ccc(O)cc2)cc1	94*	?	46	.
CCC(C)NC(=O)CSc1ncccc1C(=O)O (configuration not stated)	13	-3	.	-9
O=C1C2C3CC(C(Br)C3Br)C2C(=O)N1c1ccccn1 (configuration not stated)	8	-3	-9	-9
COc1cccc(CSc2nc3ccccc3cc2C=O)c1	90*	5	-34	31
OCCN=C(c1ccccc1)C12CN3CN(CN(C3)C1)C2	60*	13	.	-44
O=C(c1ccco1)N1CCN(C(=O)N2c3ccccc3Sc3ccccc32)CC1	83*	-8	-6	73
COc1ccc(Br)cc1C(=O)O	.	.	97*	.
CC(=O)Nc1ccc(S(=O)(=O)NC2(C(F)(F)F)C(=O)Nc3c2c(=O)n(C)c(=O)n3C)cc1 (configuration not stated)	2	-3	5	-34
Cn1c(SC2=CS(=O)(=O)c3ccccc32)nc2ccccc21	8	13	62*	12
CSc1nc2nccc(-c3ccc(-c4ccccc4)cc3)n2n1	2	-1	10	-9
CCCCn1c(SCC(=O)N2CCCc3ccccc32)nc2c1c(=O)n(C)c(=O)n2C	-11	28	22	-14
O=C(Nc1ccc(-c2nc3cccnc3s2)cc1)c1ccco1	.	.	4	.
COc1cccc(NC(=O)CSc2nc3ccccc3cc2Cc2ccccc2)c1	8	-8	-8	-19
CCCCn1c2nc3ccccc3nc2c2c(=O)n(-c3ccccc3)cnc21	.	.	92*	.
CCCCC(=O)NC(=S)Nc1ccccc1C(=O)Nc1ccccc1	93*	-88	.	90*
CC(C)(C)NS(=O)(=O)c1cccc(S(=O)(=O)c2cccc(S(=O)(=O)NC(C)(C)C)c2)c1	.	.	-26	.
Cc1ccc(OCc2ccc(C(=O)N3CCOCC3)cc2)cc1C	5	16	3	-30
CCS(=O)(=O)c1ccc2oc(Nc3ccc(C(C)C)cc3)nc2c1	11	.	64*	-28
C=CCNC(=O)CSc1ccc(Cl)cc1	16	5	-6	-12
CSc1nc2nccc(-c3ccc(Oc4ccccc4)cc3)n2n1	86*	27	1	-42
SMILES	VCAM1 TNFa inh	F-actin modifier	E-sel TNF inh	HUVEC tox TNFa
Cc1cc(S(=O)(=O)NCCN2CCOCC2)c(C)s1	-7	65*	-1	-35
CCn1c(=O)cc(OCC(=O)NCc2ccco2)c2ccccc21	?	-58	.	90*
COc1cc(CN2CCNC(=O)C2CC(=O)N(C)Cc2ncc[nH]2)cc(OC)c1 (configuration not stated)	.	.	-17	.
C=CCn1c(SCC(=O)NC(=O)c2cccc([N+](=O)[O-])c2)nnc1-c1ccccc1F	.	.	-2	.
Cc1nnc(SCC(=O)c2ccccc2)n1Cc1ccccc1	.	.	17	.
COc1ccc(-n2c(COc3ccc(C)cc3)nnc2SCC(N)=O)cc1	7	3	.	-15
Cc1cc(C)cc(NC(=O)c2ccc([N+](=O)[O-])o2)c1	.	.	76*	.
Cc1ccc2[nH]c3c(c2c1)CN(C(=O)CN1CCN(c2cccc(C)c2C)CC1)CC3	-8	0	-11	-3
CC(C)(C)NC(=S)NC(=O)C12CC3CCC(CC(C3)C1)C2	.	.	4	.
CC(C)c1ccc2[nH]c(O)c(N=NC(=O)c3cccc(S(=O)(=O)N4CCCCC4)c3)c2c1	.	.	12	.
